Data on twelve compounds can be found in PubChem BioAssay.

Structures are written as SMILES. The source made the active and inactive calls. Unless noted, the rule behind the calls is not given here.

Test [1] in a line: HepG2 liver cancer cell viability effects, profiling panel, resazurin fluorescence, 24 h, PK04 Diversity Set (AID 1172). Note: test concentration not given here. Conditions: higher = more signal.
Test [2] can be described thus: basal S. cerevisiae growth modulation, no modifier, primary screen, OD600, strain BY4716, 24 h, basal condition (AID 1173). Conditions: OD600, 24 h, higher = more signal, called active from +8 up or from −8 down.
Test [3] in a line: MM1S myeloma cell viability, profiling panel, resazurin fluorescence, basal, 24 h, PK04 Diversity Set (AID 1174). Note: test concentration not given here. Particulars: higher = more signal, called active from +8 up or from −8 down.
The target in test [4] is Dihydroorotate dehydrogenase (quinone), mitochondrial (Plasmodium falciparum (isolate 3D7)) (UniProt Q08210). In words: PfDHODH enzyme inhibitors, primary screen, biochemical, C-terminal His tag, absorbance 600 nm (AID 1175).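 Note: recombinant parasite enzyme with a five histidine tag at its C terminus; test concentration not given here.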 Particulars: DCIP absorbance 600 nm, higher = more signal, called active from +8 up or from −8 down.
Dihydroorotate dehydrogenase (quinone), mitochondrial (Plasmodium falciparum (isolate 3D7)), sequence (Q08210 whole entry, looked up): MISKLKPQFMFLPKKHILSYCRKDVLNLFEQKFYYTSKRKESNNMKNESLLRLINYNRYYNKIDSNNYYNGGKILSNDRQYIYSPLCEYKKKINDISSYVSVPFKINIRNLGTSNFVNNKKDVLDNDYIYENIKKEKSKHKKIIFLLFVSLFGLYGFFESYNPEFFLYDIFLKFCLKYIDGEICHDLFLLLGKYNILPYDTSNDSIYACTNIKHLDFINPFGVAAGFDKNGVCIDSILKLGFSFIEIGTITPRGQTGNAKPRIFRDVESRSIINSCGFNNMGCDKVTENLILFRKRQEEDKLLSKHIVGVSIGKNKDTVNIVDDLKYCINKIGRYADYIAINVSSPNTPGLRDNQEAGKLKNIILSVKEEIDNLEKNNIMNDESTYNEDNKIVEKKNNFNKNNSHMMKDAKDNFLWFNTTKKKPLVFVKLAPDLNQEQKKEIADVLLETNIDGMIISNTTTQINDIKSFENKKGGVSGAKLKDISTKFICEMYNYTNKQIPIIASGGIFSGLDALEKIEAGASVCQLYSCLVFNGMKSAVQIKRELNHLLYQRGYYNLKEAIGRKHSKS
Test [5] in a line: P. aeruginosa biofilm formation inhibitors, primary screen, strain PAO1, LB-PBS medium, absorbance 600 nm (AID 1176). Note: test concentration not given here. Particulars: P. aeruginosa PAO1 growth/biofilm, A600, 12 h; higher = more signal.
Test [6] is described as follows: S. cerevisiae RM11-1a growth modifiers, primary screen, strain RM11-1a, OD600, basal, 24 h (AID 1177).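 Note: cultures grown under basal conditions with no added stressor; test concentration not given here.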 Conditions: OD600, 24 h, higher = more signal, called active from +8 up or from −8 down.
Test [7] is described as follows: E. coli acrAB mutant growth effects, primary screen, E. coli filamentation inducers, strain DRC39, OD650, 24 h (AID 1178).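 Note: growth measured as culture turbidity by optical density at 650 nm; test concentration not given here.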 Conditions: higher = more signal, called active from +8 up or from −8 down.
Test [8] in a line: E. coli acrAB mutant growth effects, primary screen, E. coli filamentation inducers, strain DRC39, OD650, 48 h (AID 1179).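 Note: screen aims at cell division blockers that make cells filament.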 Particulars: E. coli DRC39 delta-acrAB growth, higher = more signal, called active from +8 up or from −8 down.
Test [9] can be described thus: RPMI8226 myeloma cell viability, profiling panel, resazurin fluorescence, basal, 24 h, PK04 Diversity Set (AID 1180).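 Note: RPMI8826 multiple myeloma cell line at 5000 cells per well; test concentration not given here.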 Conditions: higher = more signal.
The target of test [10] is E3 ubiquitin-protein ligase XIAP (Homo sapiens) (UniProt P98170). The test is described as follows: XIAP binders, primary screen, biophysical, small-molecule microarray, fluorescence 635 nm (AID 1181).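 Note: score merges 667 nm emission and signal to noise over triplicate slides.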 Particulars: small-molecule microarray binding, higher = more signal.
E3 ubiquitin-protein ligase XIAP (Homo sapiens), sequence (P98170 whole entry, looked up): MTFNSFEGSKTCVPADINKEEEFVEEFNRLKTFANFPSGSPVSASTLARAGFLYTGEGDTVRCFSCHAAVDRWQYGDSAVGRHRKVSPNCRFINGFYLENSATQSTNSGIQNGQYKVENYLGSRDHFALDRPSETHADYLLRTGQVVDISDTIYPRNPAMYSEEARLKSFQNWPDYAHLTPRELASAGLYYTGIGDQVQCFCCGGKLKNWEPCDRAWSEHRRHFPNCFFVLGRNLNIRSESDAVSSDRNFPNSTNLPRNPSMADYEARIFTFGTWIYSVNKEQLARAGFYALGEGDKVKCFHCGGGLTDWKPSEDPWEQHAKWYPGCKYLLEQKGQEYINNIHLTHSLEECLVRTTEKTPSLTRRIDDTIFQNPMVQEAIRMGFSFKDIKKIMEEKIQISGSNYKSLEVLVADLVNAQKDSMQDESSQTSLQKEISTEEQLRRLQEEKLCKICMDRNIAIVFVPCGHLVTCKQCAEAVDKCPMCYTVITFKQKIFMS

Consider `CCOC(=O)C1=CC[C@@H](c2ccc(N(CC)CC)cc2)N(S(=O)(=O)c2ccc(C)cc2)[C@H]1c1ccc([N+](=O)[O-])cc1`, for which the z-score in [1] was -0.407; in test [2], -0.0341 (inactive); in test [3], -0.095 (inactive); in test [5] it was 0.698 (inactive); in test [6], -0.101 (inactive); in [7], -0.19 (inactive). Further, the values for the z-score in test [8] and in [9] were -0.0619 (inactive) and -1.06, respectively. For the same compound, the composite z-score was -0.719 (inactive) in test [4] and -0.0143 in [10].

`C[N+](C)(C)CCCCNC(=O)[C@H]1C[C@H]2C(=O)NCC(=O)N2[C@H]1c1ccc(O)cc1`: the z-score is -0.103 in test [1]; 0.105 (inactive) in [2]; -0.511 (inactive) in test [3]; 0.28 (inactive) in test [5]; -0.279 (inactive) in test [6]; 0.703 (inactive) in test [7]. Moreover, the z-score in test [8] was 1.35 (inactive); in [9], -0.253. The composite z-score in test [4] was -29.2 (active); in test [10] it was -0.17.

In the case of `COc1ccc([Si](C)(C)[C@@H]2[C@@H](CC(=O)N(CCO)Cc3ccccc3)O[C@]3(C(=O)N(C)c4c(Br)cc(C)cc43)[C@H]2C)cc1`, the z-score is -1.57 in [1]; -0.951 (inactive) in [2]; -1.79 (inactive) in [3]; 0.802 (inactive) in test [5]; 1.64 (inactive) in [6]; -0.109 (inactive) in [7]. Also, the z-score in test [8] is -0.75 (inactive); in test [9], -2.21. The composite z-score was 0.216 (inactive) in [4] and -0.174 in [10].

Consider `CC1CC/C=C\[C@H]2OC34C=CCN(Cc5ccccc5)C(=O)[C@H]3N(CCO)C(=O)[C@@H]4C2C(=O)O1` (stereo not given in full), for which the z-score is -0.811 in test [1]; -0.73 (inactive) in test [2]; 0.32 (inactive) in [3]; -0.758 (inactive) in test [5]; 0.606 (inactive) in [6]; 0.98 (inactive) in test [7]. For the same compound, the values for the z-score in test [8] and in [9] were 0.566 (inactive) and 0.301, respectively. Also, the composite z-score is 0.622 (inactive) in test [4] and -0.147 in test [10].

`COCCOC(=O)N1C(=O)[C@@]2(c3cc(C#Cc4ccc(OC)cc4)ccc31)[C@H](c1ccc(OCCO)cc1)N1[C@H](c3ccccc3)[C@H](c3ccccc3)OC(=O)[C@H]1[C@@H]2C(N)=O`: the z-score is -0.83 in [1]; 1.71 (inactive) in [2]; -1.85 (inactive) in [3]; 3.36 (inactive) in [5]; 2.82 (inactive) in test [6]; 0.721 (inactive) in [7]. For the same compound, the results for the z-score in [8] and in [9] were 0.366 (inactive) and -2.36, respectively. In addition, the composite z-score was -0.675 (inactive) in test [4] and 0.269 in test [10].

Regarding `C=C(/C(=C/C[C@@H](OC(C)=O)c1ccccc1OCCO)c1cnc2ccccc2c1)C(C)C`, the z-score in test [1] is -1; in test [2], -1.34 (inactive); in test [3], -0.601 (inactive); in test [5] it was 0.108 (inactive); in test [6], 0.29 (inactive); in test [7], -0.997 (inactive). Besides, the figures for the z-score in test [8] and in [9] were -0.667 (inactive) and -0.267, respectively. For the same compound, the composite z-score in test [4] is -5.68 (inactive); in test [10] it was -0.102.

Turning to `COCCCNC(=O)[C@@]1(Cc2ccccc2I)c2ccccc2C(=O)N(Cc2ccccc2Cl)[C@H]1c1ccc(CO)cc1`, the z-score is 1.01 in test [1]; -1 (inactive) in [2]; 1.59 (inactive) in test [3]; 0.112 (inactive) in test [5]; -0.0403 (inactive) in [6]; 0.0867 (inactive) in test [7]. In addition, the z-score in test [8] was 0.607 (inactive); in test [9], 1.82. For the same compound, the composite z-score in test [4] was -0.278 (inactive); in test [10], 0.186.

Regarding `COc1cc(C(O)C2C=CC3C(=O)NC(=O)C3N2Nc2ccc(Cl)cc2Cl)cc(OC)c1OC` (stereo not given), the z-score was -0.925 in [1]; -12.7 (active) in test [2]; -0.679 (inactive) in test [3]; 0.683 (inactive) in test [5]; 0.1 (inactive) in [6]; -0.305 (inactive) in [7]. Further, the z-score in test [8] is -0.425 (inactive); in [9], -0.933. Moreover, the values for the composite z-score in [4] and in test [10] were 0.0871 (inactive) and 0.0454, respectively.

Turning to `C=CCOC(=O)[C@@H]1[C@H]2C(=O)O[C@H](c3ccccc3)[C@H](c3ccccc3)N2[C@H](c2ccc(OCCOC(=O)[C@@H]3C[C@@H]4C(=O)N[C@@H](CCCCNC(C)=O)C(=O)N4[C@@H]3c3ccc(O)cc3)cc2)[C@@]12C(=O)Nc1ccc(I)cc12`, the z-score in test [1] was 0.971; in test [2] it was 1.8 (inactive); in test [3] it was 0.668 (inactive); in test [5] it was 0.42 (inactive); in test [6] it was 1.67 (inactive); in test [7], 0.514 (inactive). Further, the z-score in test [8] was 0.099 (inactive); in test [9] it was 0.616. In addition, the composite z-score was -1.19 (inactive) in [4] and 0.158 in test [10].

For the compound `CC(C)=CCCC(C)=CC(O)C1C=CC2C(=O)N(c3ccccc3)C(=O)C2N1Nc1ccc([N+](=O)[O-])cc1` (stereo not given), the z-score was -0.674 in test [1]; -1.14 (inactive) in test [2]; -0.753 (inactive) in [3]; 0.492 (inactive) in test [5]; -0.853 (inactive) in test [6]; -1.49 (inactive) in test [7]. Also, the z-score was -1.43 (inactive) in [8] and -0.276 in [9]. Also, the composite z-score in [4] is -0.697 (inactive); in test [10], 0.0817.

For the compound `COc1ccccc1CN1C(=O)c2ccccc2[C@@H](C(=O)NCC(C)C)[C@@H]1c1ccc(CO)cc1`, the z-score in [1] was -1.4; in test [2], 0.352 (inactive); in test [3], 0.897 (inactive); in test [5], 0.31 (inactive); in [6], 0.777 (inactive); in test [7] it was 0.547 (inactive). For the same compound, the z-score was 0.347 (inactive) in test [8] and 1.02 in test [9]. In addition, the results for the composite z-score in test [4] and in test [10] were 0.769 (inactive) and -0.104, respectively.

As for `COCC(=C=CC[C@@H](O)c1ccccc1OCCO)C[C@@H](O)COCc1ccccc1`, the z-score in test [1] was 0.905; in test [2], -0.413 (inactive); in [3], 1.26 (inactive); in test [5], 0.191 (inactive); in [6], -2.04 (inactive); in [7] it was 2.4 (inactive). The z-score in [8] was 1.6 (inactive); in test [9] it was 0.935. Moreover, the composite z-score is -1.47 (inactive) in test [4] and 0.145 in test [10].
